# Laboratory results from paper PMC7826789 (International Journal of Molecular Sciences, 2021).
# Tested on: CLK1
row,Compound,Kinases covered
1,CCOc1ccc2c(-c3ccnc(Nc4cccc(C(F)(F)F)c4)n3)cnn2n1 [GW811761X],CLK1
2,CC(C)C(=O)N[C@@H]1CCN(C(=O)Nc2nc3c(s2)-c2nc(-c4ccccc4Cl)ncc2CC3)C1 [BI00047804],CLK1
3,CCCNC(=O)c1ccc(Nc2ncc(C(F)(F)F)c(Nc3ccccc3C(C)=O)n2)c(Br)c1 [BI00801818],CLK1
4,CNC(=O)c1c(F)cccc1Nc1nc(Nc2cc3c(cc2OC)CCN3C(=O)CN(C)C)nc2[nH]ccc12 [GSK1838705],CLK1
5,CCOc1ccc2c(-c3ccnc(Nc4cc(OC)cc(C(F)(F)F)c4)n3)cnn2n1 [GW807982X],CLK1

# Tested on: CLK2
row,Compound,Kinases covered
1,COc1ccc2c(-c3ccnc(Nc4cccc(OC(F)(F)F)c4)n3)cnn2n1 [GW810372X],CLK2
2,CCOc1ccc2c(-c3ccnc(Nc4cccc(C(F)(F)F)c4)n3)cnn2n1 [GW811761X],CLK2
3,CNC(=O)c1c(F)cccc1Nc1nc(Nc2cc3c(cc2OC)CCN3C(=O)CN(C)C)nc2[nH]ccc12 [GSK1838705],CLK2
4,CCOc1ccc2c(-c3ccnc(Nc4cc(OC)cc(C(F)(F)F)c4)n3)cnn2n1 [GW807982X],CLK2
5,NS(=O)(=O)c1ccc(N/N=C2\C(=O)Nc3ccc(C(=O)NCCc4c[nH]cn4)cc32)cc1 [GW300660X],CLK2

# Tested on: DDR1
row,Compound,Kinases covered
1,CCN1CCN(Cc2ccc(C(=O)Nc3ccc(C)c(Oc4ccc5c(c4)CC(=O)N5)c3)cc2C(F)(F)F)CC1.Cl.Cl [DDR1-IN-1],DDR1
2,O=C(Nc1ccccc1)Nc1cccc(Oc2ccc3nccn3n2)c1 [TPKI-39],DDR1
3,Cc1ccc(-n2nc(C(C)(C)C)cc2NC(=O)Nc2ccc(OCCN3CCOCC3)cc2)cc1 [BIRB0876BS],DDR1
4,Cc1cn(-c2cc(NC(=O)c3ccc4c(c3)CN(c3cncnc3)C[C@@H]4C)cc(C(F)(F)F)c2)cn1 [D2202-1],DDR1

# Tested on: DYRK1A
row,Compound,Kinases covered
1,COC[C@@H](C)N[C@H]1CC[C@H](Nc2cc(-c3cccc(NCC4(C#N)CCOCC4)n3)c(Cl)cn2)CC1 [NVP-2],DYRK1A
2,CCC(NN(C)C)=C1C(=O)Nc2ccc(C(C)=O)cc21 [BI00036838],DYRK1A
3,CCCNC(=O)c1ccc(Nc2ncc(C(F)(F)F)c(Nc3ccccc3C(C)=O)n2)c(Br)c1 [BI00801818],DYRK1A
